Here are results for 14 molecules from the supplement of paper PMC13380429.

The subject of the assay is Vero E6 infected with SARS-CoV-2. The experiment in a line: morphology score (similarity to uninfected cells); higher = more like uninfected cells. Conditions: 24 h.
The molecule `NC(=O)N/N=C/c1ccc([N+](=O)[O-])o1` [nitrofurazone] (10 µM) yielded a morphology score of 0.187.

`Cc1cccc(C)c1NC(=O)c1ccc(N)cc1` [ameltolide] (10 µM): the morphology score was -0.146.

Regarding `COc1c(C)c2c(c(O)c1C/C=C(\C)CCC(=O)O)C(=O)OC2` [mycophenolic-acid] (10 µM), the morphology score was -0.0923.

In the case of `O=C(c1cccc(Br)c1)N1CCC(N2CCCC2)CC1` (10 µM), the morphology score was -0.00696.

Consider `CCCc1cc(C)[nH]c(=O)c1CNC(=O)c1cc(-c2ccc(N3CCN(C(C)C)CC3)nc2)cc2c1cnn2C(C)C` (10 µM), for which the morphology score came to 0.0705.

Consider `CC1Nc2ccc(Cl)cc2S(=O)(=O)N1` (centres undefined) (10 µM), for which the morphology score was found to be 0.135.

On to `Cn1c(=O)c2[nH]c(Br)nc2n(C)c1=O` [pamabrom] (10 µM), for which the morphology score amounted to 0.0536.

Consider `O=C(OCC(O)CO)c1ccccc1Nc1ccnc2cc(Cl)ccc12` (centres undefined) [glafenine] (10 µM), for which the morphology score came out at 0.535.

`CCCOc1ccc2[nH]c(NC(=O)OC)nc2c1` [oxibendazole] (10 µM) showed a morphology score of -0.158.

The molecule `CS(=O)(=O)OCCCCOS(C)(=O)=O` [busulfan] (10 µM) had a morphology score of -0.026.

Consider `O=C(c1ccc(C(=O)N2CCC(N3CCCC3)CC2)c(Nc2ccccc2)c1)N1CCC(N2CCCC2)CC1` (10 µM), for which the morphology score is -0.0106.

For the molecule `Clc1cccc(Nc2nnc(-c3ccccc3)c3ccccc23)c1` (10 µM), the morphology score amounted to 0.2.

The molecule `CC(C)c1ccc(CC(=O)N2CCC[C@@H](c3cccc(OC(C)(C)C(=O)O)c3)C2)cc1` (10 µM) came in with a morphology score of 0.109.

The molecule `COc1ccc(-c2ccc3cc(C(=O)O)ccc3c2)cc1C12CC3CC(CC(C3)C1)C2` [adapalene] (10 µM) yielded a morphology score of -0.091.
